AmpC detergent = inhibitors of E. coli AmpC beta-lactamase with detergent; P00811; AmpC hydrolysis of nitrocefin, absorbance 480 nm, 0.01% Triton; Potency, µM (titrated, usually from 114 µM), inactives show at the highest dose activity change, negative = inhibition, usual class: inhibitors; hit rate 0.041% among 370,000;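 note: 0% = no-compound wells and -100% = no-enzyme wells; nearly all actives have a fitted effect of over 25% in size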
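AmpC (5.3 nM in the dispensed reagent) in 20 mM phosphate pH 7.0 with 0.01% (detergent screen) or 0.0001% Triton X-100 was preincubated with compounds for 15 min at room temperature. Nitrocefin was then added from an 800 uM solution, and hydrolysis was followed at 480 nm.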
FBPA Giardia inh = blocks Giardia fructose-bisphosphate aldolase activity; AID 2451; Potency, µM (series often up to 59.6 µM), inactives show top-dose activity, negative = inhibition, most hits filed as inhibitors; purified Giardia FBPA; hit rate 0.71% among 290,000; A8B2U2; note: nearly all actives have a fitted effect of over 55% in size
Target sequence (A8B2U2 whole entry, looked up): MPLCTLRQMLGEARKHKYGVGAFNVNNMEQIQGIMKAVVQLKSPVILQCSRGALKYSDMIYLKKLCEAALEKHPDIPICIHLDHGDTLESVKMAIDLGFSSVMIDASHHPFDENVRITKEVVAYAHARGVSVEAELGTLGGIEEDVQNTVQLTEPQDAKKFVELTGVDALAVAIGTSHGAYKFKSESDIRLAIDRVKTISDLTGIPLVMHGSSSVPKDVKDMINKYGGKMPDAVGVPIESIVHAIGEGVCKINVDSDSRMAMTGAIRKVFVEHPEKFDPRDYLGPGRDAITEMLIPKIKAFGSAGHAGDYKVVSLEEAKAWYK
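Giardia FBPA (40 nM reagent) was preincubated 10 min at RT with compound (up to 57.5 uM final), then substrate plus GAPDH/TPI/NAD/arsenate coupling system with diaphorase/resazurin was added; resorufin fluorescence (525/598 nm) was read after 20 min.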
Sm TGR block = inhibitors of Schistosoma mansoni thioredoxin glutathione reductase; Q962Y6; purified TGR, DTNB reduction, TNB absorbance 405 nm; Potency, µM (series often up to 114 µM), inactives show at the highest dose activity change, negative = inhibition, hits mostly inhibitors; hit rate 3% among 360,000; AID 485364; note: nearly all actives have a fitted effect of over 60% in size
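Kinetic colorimetric format: TGR-catalysed, NADPH-driven DTNB reduction monitored via TNB absorbance. Enzyme dispensed at 20 nM; compound exposure 15 min at room temperature before reaction start.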
AmpC inh no detg = AmpC beta-lactamase inhibition without detergent; AmpC nitrocefin hydrolysis, absorbance 480 nm, 0.0001% Triton; Potency, µM (series often up to 57.1 µM), for the others: top-dose activity change, negative = inhibition, actives largely listed as inhibitors; hit rate 0.52% among 330,000; AID 485341;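 note: plate controls were no compound for no effect and no enzyme for full effect; nearly all actives have a fitted effect of over 20% in size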
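20 mM phosphate pH 7.0 + 0.01% (detergent screen) or 0.0001% Triton X-100; 5.3 nM AmpC reagent; cpd preinc 15 min RT; nitrocefin (800 uM stock) to start; A480 q20 s × 4 min; Activity was normalised to no-enzyme and no-compound control wells.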
An asterisk follows results filed as active; u = inconclusive; x = not tested or not shown; [ ] = dose if it differs, or a comment. An excerpt weighted towards active compounds, which were near 3.6% of everything screened. Calls come from the whole dose curve; as a rule, active = well fitted curve in the direction sought with a large enough effect; inconclusive = small, poorly fitted or top-dose-only effect, or another doubt; inactive = no such curve, though single readings can be large; an effect the other way counts as inactive or inconclusive. Unless noted, % is set by controls: 0 for no effect and ±100 for the full control effect; potency is the fitted concentration of half-maximal effect.

SMILES	AmpC detergent	FBPA Giardia inh	Sm TGR block	AmpC inh no detg
Cc1ccc(C(=O)O)cc1NC(=S)NC(=O)c1ccc([N+](=O)[O-])c(C)c1	-2%	-20%	20µM*	-16%
COc1ccc2c(C)nc(Nc3nc(C)cc(C)n3)nc2c1	-8%	-26%	11µM*	-18%
COc1cccc(C2CC(c3c(F)cccc3Cl)n3nc(N)nc3N2)c1 (configuration not stated)	5%	1%	0%	0%
COc1ccccc1CN(Cc1cc2c(C)ccc(C)c2[nH]c1=O)Cc1nnnn1Cc1ccco1	4%	-1%	45µM*	-6%
COC(=O)c1cc(C(=O)OCC(=O)c2ccc3c(c2)NC(=O)CO3)cc([N+](=O)[O-])c1	0%	x	40µM*	-20%
CN(C)c1ccc(NC(=O)/C=C/c2ccccc2Cl)cc1	u	2%	-7%	2.5µM*
CCCN(CCC)C(=O)Cn1nnc2sc(-c3ccccc3)cc2c1=O	22%	x	-11%	x
COCCCNC(=O)CSc1nc(-c2ccc(OC)cc2)[nH]c1-c1ccc(OC)cc1	-7%	x	-3%	x
CCCN(c1ccccc1CC)S(=O)(=O)c1ccc2c(c1)CC(C)N2C(=O)C1CC1 (configuration not stated)	4%	x	4%	x
COc1ccccc1OCc1nc(C#N)c(NCc2ccco2)o1	10%	-2%	40µM*	-20%
Cc1ccc(NC(=O)COC(=O)c2ccc(Cl)cc2)cc1S(=O)(=O)N(C)C	6%	-1%	1%	-29%
COc1cccc(CNC(=O)CSc2ccc(-c3cccs3)nn2)c1	2%	-10%	1%	-16%
Nc1ccc(N2CCN(c3ccc(F)cc3)CC2)cc1	-9%	2%	0%	-28%
O=c1[nH]c(CCl)nc2cc(-c3ccc(F)cc3)sc12	-4%	-5%	11µM*	-23%
O=C1C(Cl)=C(Nc2ccccc2O)C(=O)N1c1ccccc1	u	-25%	22µM*	-48%
COc1ccc(C2/C=C\CN(CC3CC3)CC(=O)N2Cc2ccc(F)cc2)cc1 (configuration not stated)	3%	5%	-31%	56%
CN(c1ccccc1)S(=O)(=O)c1ccc(NC(=O)c2cccs2)cc1	1%	-4%	4%	-15%[2.29 µM]
C=CCn1c(SCC(=O)NC2CC2)nc2ccccc2c1=O	3%	x	0%	-9%
CC(=O)N1c2ccc(S(=O)(=O)NCCC(=O)Nc3ccc(F)cc3C)cc2CC1C (configuration not stated)	-3%	5%	2%	-9%
C=CCn1c(SCC(=O)Nc2ccccc2F)nc2ccccc2c1=O	6%	11%	79µM*	-24%
COc1ccc(C(=O)c2coc3ccc(O)c(CN4CCCCC4)c23)cc1	3%	0%	-5%	40µM*
O=C(COc1ccccc1-c1nc(-c2ccccc2)no1)Nc1cccc([N+](=O)[O-])c1	-1%	x	-2%	x
Cc1ccc(CNC(=O)c2ccc(CNS(=O)(=O)c3ccc4c(c3)C(C)(C)C(=O)N4C)cc2)o1	-9%	-6%	50µM*	-10%
O=[N+]([O-])c1cc(/C=N\Nc2ccccn2)ccc1Cl	1%	-1%	-6%	-25%
Cc1ccc(NC(=O)CN2CCN(CCN=CC3=C(O)CC(c4ccc(C)cc4)CC3=O)CC2)cc1 (configuration not stated)	-8%	5%	-7%[57.1 µM]	165%
SMILES	AmpC detergent	FBPA Giardia inh	Sm TGR block	AmpC inh no detg
O=C(O)c1cccc2c1NC(C(=O)O)C1CC(Sc3ccccc3[N+](=O)[O-])C(Cl)C21 (configuration not stated)	40µM*	-19%	u	-51%
COc1ccc(S(=O)(=O)CC(=O)c2cc(C)c(O)c(C)c2)cc1	-5%	5%	28µM*	-51%
CC(=O)Nc1sc(N/N=C/c2ccccc2)nc1-c1ccc(C)cc1	-3%	-7%	8%	-32%
Cc1ccc(C(=O)N2NC(c3ccccc3F)C3C(=O)N(c4cccc(C)c4)C(=O)C32)cc1 (configuration not stated)	-21%	-1%	-7%	0%
CN1CCN(c2ncc3nc(-c4cc(F)cc(F)c4)c(=O)n(-c4ccccc4)c3n2)CC1	x	-11%	x	x
COc1ccccc1/C=C/CN1CCN(Cc2ccc(C)o2)C(CCO)C1 (configuration not stated)	-4%	-1%	45µM*	41%
Oc1ccccc1C1=Nc2ncnn2C(c2ccc(F)cc2)C1 (configuration not stated)	0%	7%	14µM*	-32%
N#C/C(=C\c1ccc(OC(=O)c2ccccn2)cc1)C(N)=O	-4%	u	40µM*	-13%
CC(=O)c1ccc(NC(=O)CSc2ccc(-c3ccco3)nn2)cc1	1%	x	22µM*	-18%
CC(OC(=O)Cn1cc(C(F)(F)F)ccc1=O)C(=O)N(C)c1ccccc1 (configuration not stated)	x	x	x	2%
Cc1c(Cl)c([N+](=O)[O-])nn1CC(=O)N1CCN(C23CC4CC(CC(C4)C2)C3)CC1	-13%	-9%	-14%	28%
CCC(C)n1c(=O)c2sccc2n2c(CCCC(=O)Nc3ccc(F)cc3)nnc12 (configuration not stated)	-3%	x	1%	x
COc1ccccc1/C=C1\SC(=S)N(CCC(=O)NNC(=O)c2ccccc2O)C1=O	-8%	11%	-5%	16µM*
O=S(=O)(O)c1cccc(N=Nc2c(O)ccc3ccccc23)c1	-8%	9%	20µM*	-22%
CCC(=NCc1ccco1)c1c(O)n(-c2ccc(Cl)cc2)c(=O)[nH]c1=O	4%	2%	40µM*	-26%
COC(=O)/C=c1/sc2nc3ccccc3n2c1=O	45µM*	-1%	8%	-34%
Cc1ncc(CO)c2c1Oc1nc(-c3ccccc3)nc(SCC(=O)N3CCOCC3)c1C2	-6%	x	32µM*	117%
CC(C)Sc1nc2sc3c(c2c(=O)n1Cc1ccccc1)CCCC3	17%	x	8%	x
CN(C)S(=O)(=O)c1cccc(NC(=O)COC(=O)/C=C/c2ccco2)c1	-9%	0%	u	-16%
O=C(CN1C(=O)c2ccccc2C1=O)NCC1CCCO1 (configuration not stated)	-5%	1%	-10%	-9%
c1ccc(CSc2nnc3c(n2)OC(c2ccco2)Nc2ccccc2-3)cc1 (configuration not stated)	2%	1%	11µM*	-21%
CN(C)S(=O)(=O)c1cccc(NC(=S)Nc2cccc3cnccc23)c1	-7%	2.5µM*	10µM*	-27%
NCCc1ccc(O)c(O)c1	-10%	u	14µM*	0%

Screens (PubChem BioAssay)
